From PubChem BioAssay
For some assays here: Potency and affinity values are given separately. The list shows a part of the results. The source made the active and inactive calls.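 Rule for the calls, unless noted: active = GFP response above 150% of the DMSO level; inconclusive = fewer than 70 events counted for a yeast strain; inactive = the rest.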

How the values were obtained:
[1] = target: Cell division control protein 42 homolog (Homo sapiens) (UniProt P60953); test: inhibition of fluorescent GTP binding to constitutively active Cdc42 – biochemical, multiplex bead flow cytometry, Bodipy-FL-GTP, dose response (AID 1333;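 active = fitted half-maximal concentration within the tested dose range, moderate curve steepness, a statistically real signal drop, and little compound fluorescence or tag-binding interference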)
Sequence of Cell division control protein 42 homolog (Homo sapiens) (P60953 whole entry, looked up): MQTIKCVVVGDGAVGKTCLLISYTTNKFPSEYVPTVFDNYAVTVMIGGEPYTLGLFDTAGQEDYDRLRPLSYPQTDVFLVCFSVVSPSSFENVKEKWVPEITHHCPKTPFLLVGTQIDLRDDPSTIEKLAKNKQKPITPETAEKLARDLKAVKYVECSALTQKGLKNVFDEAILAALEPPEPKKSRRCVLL

[2] = target: Cell division control protein 42 homolog (Homo sapiens) (UniProt P60953); test: inhibition of fluorescent GTP binding to wildtype Cdc42 – biochemical, multiplex bead flow cytometry, Bodipy-FL-GTP, dose response (AID 1334;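 active = fitted half-maximal concentration within the tested range, moderate curve steepness, significant signal drop, and little compound fluorescence or bead-linkage interference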); conditions: bead-based flow cytometry, Bodipy-FL-GTP binding to GST-Cdc42; at 100 µM (top of the series) unless noted
[3] = target: GTPase HRas (Homo sapiens) (UniProt P01112); test: Ras wt fluorescent GTP loading blockade – biochemical, wildtype, multiplex bead flow cytometry, dose response (AID 1335;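 active = fitted half-maximal concentration within 10 nM to 100 µM, steepness 0.5 to 2, significant signal drop, low assay interference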); conditions: bead-based flow cytometry, Bodipy-GTP binding to GST-Ras; at 100 µM (top of the series) unless noted
Sequence of GTPase HRas (Homo sapiens) (P01112 whole entry, looked up): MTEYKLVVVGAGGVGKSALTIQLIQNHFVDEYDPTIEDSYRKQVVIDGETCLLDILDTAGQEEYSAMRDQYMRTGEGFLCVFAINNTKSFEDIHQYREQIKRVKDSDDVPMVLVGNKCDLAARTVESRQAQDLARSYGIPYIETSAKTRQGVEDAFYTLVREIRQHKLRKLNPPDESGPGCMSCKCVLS

[4] = test system: Ras-related protein Rab-7a (dog), GTP binding; test: blockers of fluorescent GTP binding to Rab7 – biochemical, wildtype, multiplex bead flow cytometry, dose response (AID 1336; call rule not given here)
[5] = target: Ras-related C3 botulinum toxin substrate 1 (Homo sapiens) (UniProt P63000); test: inhibition of wildtype Rac1 nucleotide loading – biochemical, multiplex bead flow cytometry, dose response (AID 1340;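 active = dose curve with midpoint inside tested range, moderate steepness, plateau gap beyond fit error, low compound glow and bead-link interference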); conditions: GST-Rac1 beads, Bodipy-FL-GTP binding; at 100 µM (top of the series) unless noted
[6] = target: GTPase HRas (Homo sapiens) (UniProt P01112); test: blockade of GTP loading onto mutant Ras – biochemical, activated mutant, multiplex bead flow cytometry, dose response (AID 1341;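 active = dose-response curve with midpoint inside the tested range, moderate steepness, significant amplitude and little compound fluorescence or bead-attachment interference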;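 note: GST-tagged constitutively activated Ras mutant immobilized on beads and multiplexed with other GTPases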)
[7] = hit retest on RPL19A-GFP reporter strain – cell-based, S. cerevisiae, flow cytometry, cherry picks, mother/daughter gates, confirmation (AID 2270;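 active = GFP response below 50% of the DMSO control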); conditions: 3 h, at 10 µM, stronger effect = lower value, 100 = same GFP as DMSO wells
[8] = yeast TOR pathway reporter LAP4-GFP change – cell-based, cherry picks, flow cytometry, mother/daughter gates, confirmation (AID 2271;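 active = GFP response above 150% of the DMSO control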;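 note: ratio of sample to DMSO plate mean so 100% equals DMSO level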); conditions: S. cerevisiae LAP4-GFP strain, 3 h, at 10 µM, stronger effect = higher value, 100 means same as DMSO control
[9] = TOR pathway reporter MEP2-GFP, retest of hits – S. cerevisiae, flow cytometry GFP, cherry picks, confirmation (AID 2272;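 active = GFP response above 150% of the DMSO control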;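 note: ratio of well signal to plate DMSO mean so 100% equals DMSO level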); conditions: S. cerevisiae MEP2-GFP strain, 3 h, at 10 µM, stronger effect = higher value
[10] = yeast AGP1-GFP fluorescence change, single-dose – cell-based, flow cytometry, S. cerevisiae, cherry picks, confirmation (AID 2273);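 note: median GFP channel fluorescence over the whole cell population gate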; conditions: S. cerevisiae AGP1-GFP strain, 3 h, at 10 µM
[11] = TOR pathway CIT2 reporter hit retest – S. cerevisiae, GFP fusion, cherry picks, mother/daughter gates, confirmation (AID 2274); conditions: S. cerevisiae CIT2-GFP strain, flow cytometry, 3 h, at 10 µM, stronger effect = higher value
[12] = yeast TOR reporter LAP4-GFP level changes – cell-based, second cherry pick, flow cytometry, confirmation (AID 2621;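 active = GFP signal as percent of the solvent control above about 150%, meaning raised reporter expression, limit read from the data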;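 note: ratio of well median GFP fluorescence to plate DMSO mean so 100% = DMSO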); conditions: S. cerevisiae LAP4-GFP strain, 3 h, at 10 µM, stronger effect = higher value
[13] = TOR pathway reporter MEP2-GFP, hit retest – S. cerevisiae, flow cytometry GFP, second cherry picks, confirmation (AID 2622;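 active = GFP signal above 150% of the solvent control wells, that is a rise of more than half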;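 note: median channel GFP fluorescence of all gated yeast cells per well; ratio of median GFP to plate DMSO average so 100% = DMSO level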); conditions: S. cerevisiae MEP2-GFP strain, 3 h, at 10 µM, stronger effect = higher value
[14] = retest of hits on RPL19A-GFP strain – cell-based, S. cerevisiae, flow cytometry, second cherry pick, confirmation (AID 2623;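 active = under 65% GFP response relative to DMSO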;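 note: median GFP channel fluorescence per well over the all cells gate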); conditions: 3 h, at 10 µM, stronger effect = lower value, 100% means same as DMSO wells
[15] = yeast TOR pathway CIT2-GFP reporter modulation – flow cytometry, second cherry pick, single plex, confirmation (AID 2624;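 active = GFP response vs DMSO above about 150%, limit read from the data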;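 note: median green fluorescence per well over all gated yeast cells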); conditions: S. cerevisiae CIT2-GFP strain, 3 h, at 10 µM, stronger effect = higher value, DMSO control wells read 100%
[16] = yeast AGP1-GFP fluorescence change, single-dose confirmation – cell-based, flow cytometry, S. cerevisiae, cherry pick set 2 (AID 2643;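 active = over 150 percent of DMSO response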;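 note: median GFP channel fluorescence over all cells without mother daughter split; sample median GFP divided by mean DMSO control so 100% equals DMSO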); conditions: S. cerevisiae AGP1-GFP strain, 3 h, at 10 µM, stronger effect = higher value
[17] = green-channel fluorescence artefact in S. cerevisiae – s288c strain, artefact control for yeast TOR pathway GFP screen, dose response (AID 2757;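 active = fluorescence span over the dose series, or activity score, above about 33, limit read from the data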;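 note: thousands of bead-calibrated equivalent soluble fluorophore molecules from median cell fluorescence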); conditions: 520 nm autofluorescence, flow cytometry, 3 h, at 33 µM, stronger effect = higher value, zero means same as solvent-only cells
[18] = measured here: daughter cell gate
[19] = measured here: mother cell gate
[20] = measured here: daughter cell gate response
[21] = measured here: mother cell gate response

With `COC(=O)c1ccc2nc(Nc3nc4c(F)cc(F)cc4s3)sc2c1` the outcome [1] was “inactive”, the fluorescence, percent of control (lower = inhibition) [2] was 33.7% and the GTP binding, percent of control [3] was 85.9%. The outcome [4] was “inactive”, the GTP binding signal, raw median fluorescence (lower = inhibition) (MCF (arbitrary fluorescence units)) [5] was 286 and the outcome [6] was “inactive”. For the same molecule, the GFP response vs DMSO [7] was 98.2% (inactive), the GFP response vs DMSO [7, 18] was 97.3% and the GFP response vs DMSO [7, 19] was 98.3%. For the same molecule, the GFP response relative to DMSO [8] was 91.2% (inactive), the GFP response relative to DMSO [8, 20] was 90.4% and the GFP response relative to DMSO [8, 21] was 93%. The GFP response vs DMSO [9] was 101% (inactive), the GFP response, % of DMSO [10] was 102% (inactive) and the GFP response, % of DMSO [11] was 99.7% (inactive). For the same molecule, the GFP response, % of DMSO [11, 18] was 98.4% and the GFP response, % of DMSO [11, 19] was 98.7%.
In the case of `COc1ccc(/C=C/C(=O)c2cc(Br)ccc(=O)c2O)cc1`, the outcome [1] is reported as “inactive”, the fluorescence, percent of control (lower = inhibition) [2] is reported as 28.6% and the GTP binding, percent of control [3] is reported as 73%. The outcome [4] was “inactive”, the GTP binding signal, raw median fluorescence (lower = inhibition) (MCF (arbitrary fluorescence units)) [5] was 226 and the outcome [6] was “inactive”. For the same molecule, the GFP response vs DMSO [12] was 169% (active), the GFP response vs DMSO [13] was 185% (active) and the GFP response vs DMSO [14] was 77.3% (inactive). For the same molecule, the GFP response vs DMSO [15] was 191% (active), the percent response vs DMSO [16] was 80% (inactive) and the fluorescence change (kMESF span) [17] was 68.2 (active).
In the case of `COCCN1C(=O)/C(=C/c2ccc(N3CCCC3)cc2C)SC1=S`, the outcome [1] is reported as “inactive”, the fluorescence, percent of control (lower = inhibition) [2] is reported as 77.8% and the GTP binding, percent of control [3] is reported as 104%. The outcome [4] was “inactive”, the GTP binding signal, raw median fluorescence (lower = inhibition) (MCF (arbitrary fluorescence units)) [5] was 224 and the outcome [6] was “inactive”. The GFP response vs DMSO [7] was 99.6% (inactive), the GFP response vs DMSO [7, 18] was 99.1% and the GFP response vs DMSO [7, 19] was 100%. For the same molecule, the GFP response relative to DMSO [8] was 117% (inactive), the GFP response relative to DMSO [8, 20] was 117% and the GFP response relative to DMSO [8, 21] was 116%. For the same molecule, the GFP response vs DMSO [9] was 143% (inactive), the GFP response, % of DMSO [10] was 101% (inactive) and the GFP response, % of DMSO [11] was 112% (inactive). It also gave a GFP response, % of DMSO [11, 18] of 112% and a GFP response, % of DMSO [11, 19] of 112%.
For `N=c1c(C(=O)NCc2ccco2)cc2c(=O)n3ccccc3nc2n1CCc1ccccc1`, the outcome [1] was “inactive”, the fluorescence, percent of control (lower = inhibition) [2] was 28.7% and the GTP binding, percent of control [3] was 40.3%. The outcome [4] was “inactive”, the GTP binding signal, raw median fluorescence (lower = inhibition) (MCF (arbitrary fluorescence units)) [5] was 96.5 and the outcome [6] was “inactive”. For the same molecule, the GFP response vs DMSO [7] was 96.8% (inactive), the GFP response vs DMSO [7, 18] was 96.4% and the GFP response vs DMSO [7, 19] was 95.8%. The GFP response relative to DMSO [8] was 99.2% (inactive), the GFP response relative to DMSO [8, 20] was 99.2% and the GFP response relative to DMSO [8, 21] was 90.8%. The GFP response vs DMSO [9] was 100% (inactive), the GFP response, % of DMSO [10] was 97% (inactive) and the GFP response, % of DMSO [11] was 96.9% (inactive). It also gave a GFP response, % of DMSO [11, 18] of 95.4% and a GFP response, % of DMSO [11, 19] of 91.4%.
For `CN(C)c1ccc(/C=C/C(=O)c2cccc(Br)c2)cc1`, the outcome [1] was “inactive”, the fluorescence, percent of control (lower = inhibition) [2] was 120% and the GTP binding, percent of control [3] was 213%. For the same molecule, the outcome [4] was “inactive”, the GTP binding signal, raw median fluorescence (lower = inhibition) (MCF (arbitrary fluorescence units)) [5] was 225 and the outcome [6] was “inactive”. For the same molecule, the GFP response vs DMSO [7] was 104% (inactive), the GFP response vs DMSO [7, 18] was 105% and the GFP response vs DMSO [7, 19] was 104%. The GFP response relative to DMSO [8] was 99.5% (inactive), the GFP response relative to DMSO [8, 20] was 97.5% and the GFP response relative to DMSO [8, 21] was 102%. For the same molecule, the GFP response vs DMSO [9] was 112% (inactive), the GFP response, % of DMSO [10] was 94% (inactive) and the GFP response, % of DMSO [11] was 98.8% (inactive). It also gave a GFP response, % of DMSO [11, 18] of 97.4% and a GFP response, % of DMSO [11, 19] of 98.1%.
